# From article PMC7862700, “An all-to-all approach to the identification of sequence-specific readers for epigenetic DNA modifications on cytosine”
# How the values were obtained:
# Assay in all cases: DAPPL (digital affinity profiling via proximity ligation, sequencing); 10 mM Tris-HCl pH 7.5, 50 mM NaCl, 1 mM DTT, 4% glycerol, room temperature, 30 min; GST-TFs on glutathione beads, 16-mer random dsDNA library, 0.1% formaldehyde crosslink after washing; high values mean tight binding
# FLI1 = biological target: T1, FLI1 (Homo sapiens, UniProt Q01543 1-452); settings: protein: recombinant; tags: N-terminal GST; dsDNA, one strand shown
# T1 sequence: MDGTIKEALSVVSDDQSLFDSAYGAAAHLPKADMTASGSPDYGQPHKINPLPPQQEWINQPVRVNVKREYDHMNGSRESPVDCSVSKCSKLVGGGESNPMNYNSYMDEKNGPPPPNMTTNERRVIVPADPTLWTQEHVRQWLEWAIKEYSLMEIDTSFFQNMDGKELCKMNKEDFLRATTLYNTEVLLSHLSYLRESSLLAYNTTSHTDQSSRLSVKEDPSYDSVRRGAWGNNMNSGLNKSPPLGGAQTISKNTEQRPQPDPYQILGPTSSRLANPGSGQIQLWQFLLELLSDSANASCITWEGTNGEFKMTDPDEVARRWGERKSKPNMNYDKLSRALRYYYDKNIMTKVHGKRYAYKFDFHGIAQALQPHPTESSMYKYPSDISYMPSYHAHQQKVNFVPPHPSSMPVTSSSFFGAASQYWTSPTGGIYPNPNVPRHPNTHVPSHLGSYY
# In short: (§1)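 Pools were built from human transcription factors expressed in yeast as GST fusions, captured on glutathione beads and DNA-barcoded, along with a tag-only sample. Incubation with 200 nmole of a 16-mer random double-stranded DNA library lasted 30 min at room temperature in Tris/NaCl/DTT/glycerol buffer, and was followed by washing, 0.1% formaldehyde crosslinking, proximity ligation, PCR amplification and Illumina NextSeq500 sequencing. Binding signal is the quotient of each hexamer's read frequency for a factor and its frequency for the tag-only sample.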
# ELK1 = biological target: T2, ELK1 (Homo sapiens, UniProt P19419 1-428); settings: protein: recombinant; tags: N-terminal GST; dsDNA, one strand shown
# T2 sequence: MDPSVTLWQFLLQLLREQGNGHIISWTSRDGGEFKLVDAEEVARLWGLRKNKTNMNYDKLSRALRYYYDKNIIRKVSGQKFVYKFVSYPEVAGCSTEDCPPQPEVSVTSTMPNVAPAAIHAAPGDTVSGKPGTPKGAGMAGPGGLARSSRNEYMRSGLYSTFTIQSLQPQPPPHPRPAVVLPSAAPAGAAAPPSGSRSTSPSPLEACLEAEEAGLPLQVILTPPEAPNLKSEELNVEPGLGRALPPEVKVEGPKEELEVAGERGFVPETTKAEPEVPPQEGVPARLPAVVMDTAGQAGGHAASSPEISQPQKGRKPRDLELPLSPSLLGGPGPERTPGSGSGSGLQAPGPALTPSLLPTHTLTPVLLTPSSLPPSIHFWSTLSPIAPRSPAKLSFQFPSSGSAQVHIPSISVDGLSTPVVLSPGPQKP
# In short: as §1
# GABPA = biological target: T3, GABPA (Homo sapiens, UniProt Q06546 1-454); settings: protein: recombinant; tags: N-terminal GST; dsDNA, one strand shown
# T3 sequence: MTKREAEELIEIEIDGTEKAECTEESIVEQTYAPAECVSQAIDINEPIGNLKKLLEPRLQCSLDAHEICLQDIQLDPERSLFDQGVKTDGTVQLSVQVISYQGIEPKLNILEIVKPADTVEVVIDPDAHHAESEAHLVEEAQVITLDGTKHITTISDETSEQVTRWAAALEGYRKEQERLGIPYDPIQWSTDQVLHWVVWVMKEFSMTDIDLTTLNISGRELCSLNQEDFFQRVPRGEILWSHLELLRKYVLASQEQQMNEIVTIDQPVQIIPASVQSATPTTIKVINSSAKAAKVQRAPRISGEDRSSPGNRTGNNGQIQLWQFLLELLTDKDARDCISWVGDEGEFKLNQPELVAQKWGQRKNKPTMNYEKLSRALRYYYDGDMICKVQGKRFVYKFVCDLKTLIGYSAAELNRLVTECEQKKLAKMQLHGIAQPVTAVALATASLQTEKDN
# In short: as §1
# ERG = biological target: T4, ERG (Homo sapiens, UniProt P11308 1-479); settings: protein: recombinant; tags: N-terminal GST; dsDNA, one strand shown
# T4 sequence: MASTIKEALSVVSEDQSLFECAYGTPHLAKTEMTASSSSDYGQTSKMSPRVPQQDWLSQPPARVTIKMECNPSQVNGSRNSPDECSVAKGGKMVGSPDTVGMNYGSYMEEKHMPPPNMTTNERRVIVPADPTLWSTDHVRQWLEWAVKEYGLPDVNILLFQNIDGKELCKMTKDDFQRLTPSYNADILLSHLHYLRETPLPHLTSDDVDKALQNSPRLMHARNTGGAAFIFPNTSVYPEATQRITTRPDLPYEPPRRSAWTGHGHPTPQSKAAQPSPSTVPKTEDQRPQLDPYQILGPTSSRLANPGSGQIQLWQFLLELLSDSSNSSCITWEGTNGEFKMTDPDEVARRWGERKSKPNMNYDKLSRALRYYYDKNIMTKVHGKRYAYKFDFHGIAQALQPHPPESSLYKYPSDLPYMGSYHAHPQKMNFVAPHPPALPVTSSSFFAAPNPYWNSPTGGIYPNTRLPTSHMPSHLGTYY
# In short: as §1
# ELF1 = ELF1 (Homo sapiens, UniProt P32519 1-619); settings: protein: recombinant; tags: N-terminal GST; dsDNA, one strand shown
# Sequence of ELF1 (P32519 whole entry): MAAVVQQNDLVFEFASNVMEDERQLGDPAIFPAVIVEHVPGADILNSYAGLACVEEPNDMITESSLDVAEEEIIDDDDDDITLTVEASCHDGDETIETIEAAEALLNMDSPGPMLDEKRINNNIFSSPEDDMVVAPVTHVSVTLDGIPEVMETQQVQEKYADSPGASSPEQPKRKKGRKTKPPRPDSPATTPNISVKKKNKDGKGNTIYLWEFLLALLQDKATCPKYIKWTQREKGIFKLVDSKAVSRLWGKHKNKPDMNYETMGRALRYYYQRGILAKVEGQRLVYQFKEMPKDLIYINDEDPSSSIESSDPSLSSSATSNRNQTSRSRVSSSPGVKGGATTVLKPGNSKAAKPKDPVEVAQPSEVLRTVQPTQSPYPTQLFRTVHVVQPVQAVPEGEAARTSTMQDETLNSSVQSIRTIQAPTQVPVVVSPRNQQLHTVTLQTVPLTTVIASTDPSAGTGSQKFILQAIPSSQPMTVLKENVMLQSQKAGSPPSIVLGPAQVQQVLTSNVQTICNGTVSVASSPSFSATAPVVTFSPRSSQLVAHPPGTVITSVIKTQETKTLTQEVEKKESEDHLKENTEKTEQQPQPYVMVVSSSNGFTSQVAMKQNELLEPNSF
# In short: as §1
# EHF = biological target: T5, EHF (Homo sapiens, UniProt Q9NZC4 1-300); settings: protein: recombinant; tags: N-terminal GST; dsDNA, one strand shown
# T5 sequence: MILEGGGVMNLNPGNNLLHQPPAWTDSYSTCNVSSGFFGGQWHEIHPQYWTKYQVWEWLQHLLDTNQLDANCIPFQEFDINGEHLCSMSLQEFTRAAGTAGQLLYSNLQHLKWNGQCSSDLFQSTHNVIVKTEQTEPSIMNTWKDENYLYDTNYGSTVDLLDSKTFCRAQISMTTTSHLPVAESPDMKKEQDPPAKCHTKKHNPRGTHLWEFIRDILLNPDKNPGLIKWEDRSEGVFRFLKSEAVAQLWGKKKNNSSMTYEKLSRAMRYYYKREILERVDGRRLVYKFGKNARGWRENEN
# In short: as §1
# SPI1 = SPI1 (Homo sapiens, UniProt P17947 1-270); settings: protein: recombinant; tags: N-terminal GST; dsDNA, one strand shown
# In short: as §1
# SPIB = SPIB (Homo sapiens, UniProt Q01892 1-262); settings: protein: recombinant; tags: N-terminal GST; dsDNA, one strand shown
# Sequence of SPIB (Q01892 whole entry): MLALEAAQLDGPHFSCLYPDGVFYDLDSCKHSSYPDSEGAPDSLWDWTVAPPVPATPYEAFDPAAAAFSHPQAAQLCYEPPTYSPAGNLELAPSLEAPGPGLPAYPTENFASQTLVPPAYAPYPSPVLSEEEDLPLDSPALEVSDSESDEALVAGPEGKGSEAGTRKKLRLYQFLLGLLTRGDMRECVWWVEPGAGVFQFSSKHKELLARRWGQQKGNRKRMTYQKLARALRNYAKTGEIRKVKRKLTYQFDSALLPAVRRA
# In short: as §1
# ELK3 = biological target: T6, ELK3 (Homo sapiens, UniProt P41970 1-407); settings: protein: recombinant; tags: N-terminal GST; dsDNA, one strand shown
# T6 sequence: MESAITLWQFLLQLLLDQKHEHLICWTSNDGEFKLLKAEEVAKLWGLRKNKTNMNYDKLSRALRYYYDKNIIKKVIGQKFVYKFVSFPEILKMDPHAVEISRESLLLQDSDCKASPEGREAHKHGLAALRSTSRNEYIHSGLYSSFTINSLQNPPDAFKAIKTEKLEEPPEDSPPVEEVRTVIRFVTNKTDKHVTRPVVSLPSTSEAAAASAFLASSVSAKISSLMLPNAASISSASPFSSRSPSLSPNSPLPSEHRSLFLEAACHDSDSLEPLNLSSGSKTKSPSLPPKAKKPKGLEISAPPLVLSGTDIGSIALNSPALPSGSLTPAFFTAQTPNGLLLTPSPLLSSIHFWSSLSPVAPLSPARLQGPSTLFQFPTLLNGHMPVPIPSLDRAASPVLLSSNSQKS
# In short: as §1
# FEV = biological target: T7, FEV (Homo sapiens, UniProt Q99581 1-238); settings: protein: recombinant; tags: N-terminal GST; dsDNA, one strand shown
# T7 sequence: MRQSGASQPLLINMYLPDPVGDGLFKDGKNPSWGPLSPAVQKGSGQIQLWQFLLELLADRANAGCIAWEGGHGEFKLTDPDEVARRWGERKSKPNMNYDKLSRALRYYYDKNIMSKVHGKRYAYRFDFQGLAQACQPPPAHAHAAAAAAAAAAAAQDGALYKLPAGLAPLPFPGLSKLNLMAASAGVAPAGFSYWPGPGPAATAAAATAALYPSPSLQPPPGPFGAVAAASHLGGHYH
# In short: as §1
# ETV5 = ETV5 (Homo sapiens, UniProt P41161 1-510); settings: protein: recombinant; tags: N-terminal GST; dsDNA, one strand shown
# Sequence of ETV5 (P41161 whole entry): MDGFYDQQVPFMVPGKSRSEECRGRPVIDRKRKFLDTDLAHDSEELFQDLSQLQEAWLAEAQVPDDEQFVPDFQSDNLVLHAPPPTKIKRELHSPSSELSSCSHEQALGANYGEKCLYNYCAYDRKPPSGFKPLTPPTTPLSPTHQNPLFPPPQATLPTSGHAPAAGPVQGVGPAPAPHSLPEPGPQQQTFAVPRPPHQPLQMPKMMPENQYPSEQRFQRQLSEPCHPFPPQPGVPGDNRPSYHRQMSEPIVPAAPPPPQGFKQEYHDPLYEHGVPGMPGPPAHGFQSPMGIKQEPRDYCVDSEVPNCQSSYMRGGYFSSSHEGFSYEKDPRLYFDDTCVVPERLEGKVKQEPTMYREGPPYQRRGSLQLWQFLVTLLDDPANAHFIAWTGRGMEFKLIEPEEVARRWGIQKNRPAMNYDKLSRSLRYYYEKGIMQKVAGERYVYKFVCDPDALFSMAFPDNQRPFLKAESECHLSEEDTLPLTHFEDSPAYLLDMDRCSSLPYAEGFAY
# In short: as §1
# HSF1 = HSF1 (Homo sapiens, UniProt Q00613 1-529); settings: protein: recombinant; tags: N-terminal GST; chain copies: 3; dsDNA, one strand shown
# Sequence of HSF1 (Q00613 whole entry): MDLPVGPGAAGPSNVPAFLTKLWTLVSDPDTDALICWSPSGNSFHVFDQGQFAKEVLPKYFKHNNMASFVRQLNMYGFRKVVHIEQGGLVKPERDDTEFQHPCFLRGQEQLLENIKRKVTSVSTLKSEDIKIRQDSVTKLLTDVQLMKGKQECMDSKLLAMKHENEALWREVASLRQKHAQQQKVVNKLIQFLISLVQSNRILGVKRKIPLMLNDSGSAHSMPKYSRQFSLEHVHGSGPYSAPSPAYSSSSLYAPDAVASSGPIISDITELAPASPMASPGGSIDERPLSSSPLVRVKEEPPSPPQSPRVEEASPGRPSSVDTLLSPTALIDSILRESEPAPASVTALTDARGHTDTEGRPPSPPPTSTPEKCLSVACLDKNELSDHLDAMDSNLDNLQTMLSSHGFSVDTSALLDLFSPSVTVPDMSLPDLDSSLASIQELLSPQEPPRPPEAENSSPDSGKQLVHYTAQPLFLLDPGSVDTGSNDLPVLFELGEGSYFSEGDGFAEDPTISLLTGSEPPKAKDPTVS
# In short: as §1
# SPIC = biological target: T8, SPIC (Homo sapiens, UniProt Q8N5J4 1-248); settings: protein: recombinant; tags: N-terminal GST; dsDNA, one strand shown
# T8 sequence: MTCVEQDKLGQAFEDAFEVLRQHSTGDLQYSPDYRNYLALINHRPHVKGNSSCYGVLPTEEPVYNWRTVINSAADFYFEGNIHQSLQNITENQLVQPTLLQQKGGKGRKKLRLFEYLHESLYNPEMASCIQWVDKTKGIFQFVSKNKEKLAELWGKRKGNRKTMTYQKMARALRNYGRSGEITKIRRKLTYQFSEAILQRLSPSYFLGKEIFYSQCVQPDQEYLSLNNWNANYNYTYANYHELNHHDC
# In short: as §1
# ELF4 = ELF4 (Homo sapiens, UniProt Q99607 1-663); settings: protein: recombinant; tags: N-terminal GST; dsDNA, one strand shown
# Sequence of ELF4 (Q99607 whole entry): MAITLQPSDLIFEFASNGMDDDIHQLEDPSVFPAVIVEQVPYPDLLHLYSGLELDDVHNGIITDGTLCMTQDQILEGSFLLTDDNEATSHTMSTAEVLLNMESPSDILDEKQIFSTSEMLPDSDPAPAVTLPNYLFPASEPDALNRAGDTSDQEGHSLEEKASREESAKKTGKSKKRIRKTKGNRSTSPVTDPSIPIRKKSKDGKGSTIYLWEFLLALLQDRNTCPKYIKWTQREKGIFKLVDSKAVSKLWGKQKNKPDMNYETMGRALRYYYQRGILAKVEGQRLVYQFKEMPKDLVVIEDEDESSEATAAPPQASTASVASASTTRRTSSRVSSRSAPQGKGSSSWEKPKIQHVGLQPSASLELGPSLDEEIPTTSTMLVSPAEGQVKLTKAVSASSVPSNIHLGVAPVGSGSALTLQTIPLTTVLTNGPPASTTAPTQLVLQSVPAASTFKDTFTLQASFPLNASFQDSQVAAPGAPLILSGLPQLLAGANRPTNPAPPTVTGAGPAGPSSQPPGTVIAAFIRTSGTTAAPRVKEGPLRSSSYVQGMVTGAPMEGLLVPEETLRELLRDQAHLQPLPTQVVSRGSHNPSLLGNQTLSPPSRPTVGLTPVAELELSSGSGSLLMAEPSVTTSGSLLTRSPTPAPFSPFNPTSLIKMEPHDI
# In short: as §1
# ELK4 = biological target: T9, ELK4 (Homo sapiens, UniProt P28324-2 1-405); settings: protein: recombinant; tags: N-terminal GST; dsDNA, one strand shown
# T9 sequence: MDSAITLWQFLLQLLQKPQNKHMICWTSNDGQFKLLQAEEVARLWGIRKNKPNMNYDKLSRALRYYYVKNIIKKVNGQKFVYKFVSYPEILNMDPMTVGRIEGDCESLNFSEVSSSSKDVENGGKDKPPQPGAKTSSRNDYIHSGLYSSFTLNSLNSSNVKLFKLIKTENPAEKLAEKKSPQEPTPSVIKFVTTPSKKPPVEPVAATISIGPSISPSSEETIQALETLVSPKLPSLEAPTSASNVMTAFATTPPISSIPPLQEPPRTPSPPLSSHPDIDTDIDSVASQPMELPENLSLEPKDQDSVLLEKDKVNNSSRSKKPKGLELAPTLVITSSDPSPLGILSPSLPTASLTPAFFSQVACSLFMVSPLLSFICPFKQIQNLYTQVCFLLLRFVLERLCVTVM
# In short: as §1
# ETV2 = biological target: T10, ETV2 (Homo sapiens, UniProt O00321 1-342); settings: protein: recombinant; tags: N-terminal GST; dsDNA, one strand shown
# T10 sequence: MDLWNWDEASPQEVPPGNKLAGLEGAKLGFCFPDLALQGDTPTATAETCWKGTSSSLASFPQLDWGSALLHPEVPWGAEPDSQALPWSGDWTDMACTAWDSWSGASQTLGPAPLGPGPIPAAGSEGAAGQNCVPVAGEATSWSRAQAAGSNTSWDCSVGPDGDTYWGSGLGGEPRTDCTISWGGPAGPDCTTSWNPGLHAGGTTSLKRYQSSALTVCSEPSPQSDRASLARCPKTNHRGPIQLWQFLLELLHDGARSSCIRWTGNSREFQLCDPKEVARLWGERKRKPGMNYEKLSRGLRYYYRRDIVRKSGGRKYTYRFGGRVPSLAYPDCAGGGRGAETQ
# In short: as §1
# ELF3 = biological target: T11, ELF3 (Homo sapiens, UniProt P78545 1-371); settings: protein: recombinant; tags: N-terminal GST; dsDNA, one strand shown
# T11 sequence: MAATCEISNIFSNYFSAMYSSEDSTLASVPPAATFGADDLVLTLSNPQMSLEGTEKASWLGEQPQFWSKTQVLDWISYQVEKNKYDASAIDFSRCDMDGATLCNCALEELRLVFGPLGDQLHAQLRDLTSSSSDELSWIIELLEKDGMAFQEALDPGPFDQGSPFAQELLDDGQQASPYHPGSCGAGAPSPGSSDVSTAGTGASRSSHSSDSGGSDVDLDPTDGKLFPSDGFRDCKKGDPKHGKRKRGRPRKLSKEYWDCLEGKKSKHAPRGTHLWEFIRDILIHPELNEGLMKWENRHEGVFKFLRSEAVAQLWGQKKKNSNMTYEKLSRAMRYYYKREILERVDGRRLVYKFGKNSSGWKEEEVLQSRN
# In short: as §1
# CRX = CRX (Homo sapiens, UniProt O43186 1-299); settings: protein: recombinant; tags: N-terminal GST; dsDNA, one strand shown
# Sequence of CRX (O43186 whole entry): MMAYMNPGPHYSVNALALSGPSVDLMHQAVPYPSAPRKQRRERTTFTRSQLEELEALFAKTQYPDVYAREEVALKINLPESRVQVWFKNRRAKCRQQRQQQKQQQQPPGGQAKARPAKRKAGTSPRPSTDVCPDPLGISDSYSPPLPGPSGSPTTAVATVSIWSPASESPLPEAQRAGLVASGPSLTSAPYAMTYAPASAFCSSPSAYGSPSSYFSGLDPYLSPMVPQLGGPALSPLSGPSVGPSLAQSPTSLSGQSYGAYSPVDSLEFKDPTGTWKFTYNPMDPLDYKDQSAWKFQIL
# In short: as §1
# ETV1 = ETV1 (Homo sapiens, UniProt P50549 1-477); settings: protein: recombinant; tags: N-terminal GST; dsDNA, one strand shown
# Sequence of ETV1 (P50549 whole entry): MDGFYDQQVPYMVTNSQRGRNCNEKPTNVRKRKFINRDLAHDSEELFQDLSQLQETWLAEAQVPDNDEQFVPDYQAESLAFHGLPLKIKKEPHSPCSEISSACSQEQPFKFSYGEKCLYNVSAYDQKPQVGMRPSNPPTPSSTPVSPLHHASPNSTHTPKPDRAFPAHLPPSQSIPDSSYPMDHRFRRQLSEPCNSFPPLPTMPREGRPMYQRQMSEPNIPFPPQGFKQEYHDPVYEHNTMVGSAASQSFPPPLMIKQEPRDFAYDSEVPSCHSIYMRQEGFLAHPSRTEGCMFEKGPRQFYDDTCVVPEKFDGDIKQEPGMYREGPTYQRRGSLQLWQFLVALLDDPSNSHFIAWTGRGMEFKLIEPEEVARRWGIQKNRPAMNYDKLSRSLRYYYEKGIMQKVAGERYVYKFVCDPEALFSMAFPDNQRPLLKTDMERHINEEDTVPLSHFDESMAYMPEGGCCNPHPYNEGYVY
# In short: as §1
sequence,measurement,setting,value
ACAATC,binding signal,FLI1,"1.08 fold enrichment (6-mer frequency, TF over GST control)"
same,binding signal,ELK1,"1.09 fold enrichment (6-mer frequency, TF over GST control)"
same,binding signal,GABPA,"1.19 fold enrichment (6-mer frequency, TF over GST control)"
same,binding signal,ERG,"1.16 fold enrichment (6-mer frequency, TF over GST control)"
same,binding signal,ELF1,"1.21 fold enrichment (6-mer frequency, TF over GST control)"
same,binding signal,EHF,"1.13 fold enrichment (6-mer frequency, TF over GST control)"
same,binding signal,SPI1,"1.12 fold enrichment (6-mer frequency, TF over GST control)"
same,binding signal,SPIB,"1.09 fold enrichment (6-mer frequency, TF over GST control)"
same,binding signal,ELK3,"1.13 fold enrichment (6-mer frequency, TF over GST control)"
same,binding signal,FEV,"1.11 fold enrichment (6-mer frequency, TF over GST control)"
same,binding signal,ETV5,"1.1 fold enrichment (6-mer frequency, TF over GST control)"
same,binding signal,HSF1,"1.43 fold enrichment (6-mer frequency, TF over GST control)"
same,binding signal,SPIC,"1.17 fold enrichment (6-mer frequency, TF over GST control)"
same,binding signal,ELF4,"1.11 fold enrichment (6-mer frequency, TF over GST control)"
same,binding signal,ELK4,"1.15 fold enrichment (6-mer frequency, TF over GST control)"
same,binding signal,ETV2,"1.18 fold enrichment (6-mer frequency, TF over GST control)"
same,binding signal,ELF3,"1.29 fold enrichment (6-mer frequency, TF over GST control)"
same,binding signal,CRX,"1.36 fold enrichment (6-mer frequency, TF over GST control)"
same,binding signal,ETV1,"1.16 fold enrichment (6-mer frequency, TF over GST control)"
